From PubChem BioAssay AID504882 (Broad Institute, 2011)
The whole screen tested about 1,200 compounds, of which about 290 (24%) were called active. About 9% were inconclusive and are not listed. The list is a sample of the results. Potency and affinity values are given separately. Values without a mark were called inactive. The rule behind the calls is not given here.

Experiment: cytotoxicity in EBV lymphoblastoid cells, dose response, cytotoxicity control, cell-based, plate reader, cherry-picks, set 2 (AID 504882);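 note: 0% = neutral control wells and -100% = positive control wells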
Conditions: EBV lymphoblastoid cells (LCL) viability; series mostly up to 19.5 µM; activity change, negative = cytotoxicity: at the top concentration

| Compound | activity change, negative = cytotoxicity |
| --- | --- |
| Cc1nc(N)nc(SCc2ccc([N+](=O)[O-])cc2)c1N | 16.3% |
| COCCCn1cnnc1SCC(=O)Nc1ccc(S(=O)(=O)N2CCCC2)cc1 | 2.78% |
| O=C(CCN1CCC(c2ccccc2)C1)c1ccc2c(c1)OCCO2 (stereo not drawn) | 5.06% |
| COCCn1c(C)cc(C(=O)COC(=O)C23CC4CC(CC(O)(C4)C2)C3)c1C | 5.11% |
| CC(C)OCCCNC(=O)C1CCC(CNS(=O)(=O)c2ccccc2)CC1 (stereo not drawn) | 16.1% |
| COC(=O)c1cc2n(n1)CCN(Cc1ccccc1Cl)C2=O | 7.47% |
| COc1ccc(OC)c2c1sc(=NC(=O)c1ccco1)n2C | 3.7% |
| CCc1cc2c(Sc3nc4ccccc4s3)ncnc2s1 | -26.7% |
| c1ccc(-n2nnc3c(N4CCOCC4)ncnc32)cc1 | -8.14% |
| Cc1ccc(CNC(=O)C2CCN(S(=O)(=O)c3c(C)noc3/C=C/c3ccco3)CC2)cc1 | 2.03% |
| COc1cc(Cl)cc(C(c2c(C(=O)O)[nH]c3ccccc23)c2c(C(=O)O)[nH]c3ccccc23)c1O | 1.54% |
| Cn1cccc1C(=O)OCC(=O)Nc1ccc2c(c1)OCO2 | 12.5% |
| O=C(Nc1cccc(Cl)c1)Nc1cccc(C(=O)O)c1 | 11.1% |
| Cc1ccc(C(=O)N2CCN(c3ccc(NC(=O)CSc4ccc(Cl)cc4)cc3)CC2)cc1 | 12.6% |
| CC1CCN(c2ccc(-c3ccc(NC(=O)C(F)(F)F)cc3)nn2)CC1 | -0.015% |
| CSc1ccccc1NC(=O)CN1CCCCC1C (stereo not drawn) | 8.46% |
| Cn1cccc1CC(=O)NNC(=S)Nc1ccccc1Cl | 21.9% |
| Cc1ccnc(NC(=O)c2cccc(NC(=O)c3ccc(Cl)c(Cl)c3)c2)c1 | 16.7% |
| CC(=O)NC(CCS(C)(=O)=O)C(=O)Nc1ccc(Cl)c(Cl)c1 (stereo not drawn) | 9.78% |
| COc1ccccc1NC(=S)NN=C(C)c1ccccn1 | -19.9% [at 6.8 µM] |
| Cc1ccc(NC(=S)NCc2cccs2)cc1 | 15.5% |
| S=C(NN=C1C2CC3CC(C2)CC1C3)Nc1ccccc1 | 21.1% |
| COCCCNCC1C(Oc2ccc(Cl)cc2)C(=O)N1c1ccccc1C (stereo not drawn) | 18.1% |
| O=c1cc(Cl)nc2ccccn12 | 11% |
| CCCc1nc(SCC(=O)NCc2ccco2)c2c(=O)n(C)c(=O)n(C)c2n1 | -11.3% |
| COC(=O)[C@@]1(Cc2ccccc2)[C@H]2C(=O)N(Cc3ccccc3)C(=O)[C@H]2[C@H]2CN=C(SCc3ccc(Cl)cc3)N21 | 49.3% |
| CCOCCCNC(=O)CN1C(=O)/C(=C\c2ccc(C)cc2)Sc2ccccc21 | 3.59% |

| Compound | activity change, negative = cytotoxicity |
| --- | --- |
| O=C1NC(c2cccc(OCc3ccccc3)c2)Nc2ccccc21 (stereo not drawn) | 3.11% |
| COc1ccccc1C1(CC(=O)O)CCOC(C)(C)C1 (stereo not drawn) | 23.2% |
| Clc1cccc(CN2CCCCCC2)c1 | 18.4% |
| O=C(c1ccccc1Br)N1CCN(Cc2ccc3c(c2)OCO3)CC1 | 2.58% |
| Fc1cccc(Cl)c1/C=N/n1c(-c2cccnc2)n[nH]c1=S | 13.3% |
| Cn1c(-c2ccccc2)cnc1SCC(=O)N1CCCCC1 | -1.03% |
| COc1ccc([C@H]2N[C@]3(CCCN(Cc4ccco4)C3=O)[C@H]3C(=O)N(Cc4ccccc4)C(=O)[C@@H]23)cc1 | 8.48% |
| Cc1nn(-c2ccccc2)c(Cl)c1C(=O)N1CCN(c2ncnc3c2cnn3-c2ccccc2)CC1 | 8.3% |
| COc1ccc(/C=C2\N=C(C)OC2=O)cc1[N+](=O)[O-] | 15.4% |
| Cc1ccc(N2C(=O)c3ccccc3C2Nc2cccnc2)nc1 (stereo not drawn) | 8.83% |
| C=CCN=C1NN=C(c2cc(C)n(CCOC)c2C)CS1 | 7.41% |
| COc1ccc(-c2nc(CN3CCC(C(=O)N4CCOCC4)CC3)c(C)o2)cc1C | 17% |
| Cc1cc2ccccc2n1CCNC(=O)COc1ccc2ccccc2c1 | -7.24% |
| Cc1ccccc1C(=O)c1c[nH]c(C(=O)NCc2ccco2)c1 | 2.39% |
| O=C1c2ccccc2C(O)N1Cc1ccccc1 (stereo not drawn) | 14.5% |
| Nc1ncnc2c1c(-c1ccc(Oc3ccccc3)cc1)cn2C1CCCC1 | 50.1% [at 6.8 µM] |
| CN1CCN(C(=O)C2=C[C@@H](C(C)(C)C)C[C@@H](OCc3ccc(CO)cc3)O2)CC1 | 11.6% |
| COc1ccc(C(CNC(=O)Nc2ccccc2)N2CCN(C)CC2)cc1 (stereo not drawn) | 14.2% |
| CC1CN(c2cc(=O)n(-c3ccccc3)c(=O)[nH]2)CC(C)O1 (stereo not drawn) | 18.3% |
| N#CCCn1cc(C(=O)Nc2ccccn2)c(-c2ccccc2)n1 | 14.4% |
| Cc1ccc(NC(=O)C(=O)Nc2ccccn2)cc1 | -5.99% |
| O=C(Nc1ccccn1)NC1CCCCC1 | 7.78% |
| COc1ccc(OCC(=O)Nc2nccs2)cc1 | -3.7% |
| O=[N+]([O-])c1ccc(N2CCN(Cc3cccc([N+](=O)[O-])c3)CC2)cc1 | -8.09% |
| Cc1ccc(C2=C/C(=C\c3cccnc3)C(=O)O2)cc1 | 26.3% |
| CCOc1ccc(N(C(C)C(=O)N2CCCCCC2)S(C)(=O)=O)cc1 (stereo not drawn) | 16.9% |
